# Several values for one entry are separate records, joined by “and”; a condition that tells them apart may be missing. Equal entries are not always repeated. Unmarked numbers belong to inactive results. Inconclusive results are not listed. Entries that show only a call come without a potency. Activity calls are given as the source filed them. Unless noted, calls come from the whole dose curve; as a rule, active = well fitted curve in the direction sought with a large enough effect in the repeat runs; inconclusive = weak or mixed curves; inactive = no such curve, though single readings can be large; an effect the other way counts as inactive or inconclusive.
# Experiments:
# [1] = qHTS assay for small molecules that induce genotoxicity in human embryonic kidney cells expressing luciferase-tagged ATAD5 (AID 651632); note: nearly all actives have a fitted effect of over 15% in size
# How it was run: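 Luminescent reporter readout, HEK293T ATAD5-luc line: 16 hr drug exposure (37C, 5% CO2) followed by Amplite, 30 min RT.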
# [2] = qHTS assay for small molecule agonists of the p53 signaling pathway - cell viability (AID 651633; calls by dose curve;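 note: p53RE-bla HCT reporter cells with a stable beta-lactamase p53 reporter; nearly all actives have a fitted effect of over 30% in size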)
# How it was run: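 Viability counter-read: CellTiter-Glo luminescence (30 min, room temperature) in the same p53RE-bla plates. These plates had been exposed to compounds for 16 h at 37 C.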
# [3] = qHTS assay for small molecules that induce genotoxicity in human embryonic kidney cells expressing luciferase-tagged ATAD5 - cell viability (AID 651634; calls by dose curve; note: nearly all actives have a fitted effect of over 25% in size)
# How it was run: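 Viability read: CellTiter-Fluor fluorescence, 30 min at 37C. Cells: HEK293T, luciferase-tagged ATAD5. Exposure: 15.5 hr, 37C, 5% CO2, compound or DMSO vehicle.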
# [4] = qHTS assay for small molecule disruptors of the mitochondrial membrane potential (AID 720635); note: potency is the fitted concentration of half-maximal effect
# How it was run: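 Mitochondrial membrane potential tracked with Mito-MPS dye, red aggregates (ex 540/em 590 nm) against green monomers (ex 490/em 535 nm). Compound treatment 1 hr at 37C, dye 30 min in HepG2.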
# [5] = qHTS assay to test for compound auto fluorescence at 590 nm (red) in HepG2 cells (AID 720674)
# How it was run: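 1 hr compound incubation on HepG2 cells, 37 C, 5% CO2; plate read ex 540 nm / em 590 nm; intensities reported as Rose Bengal sodium equivalents.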
# [6] = qHTS assay to test for compound auto fluorescence at 535 nm (green) in HepG2 cells (AID 720675)
# [7] = qHTS assay to test for compound auto fluorescence at 460 nm (blue) in HEK293 cells (AID 720678)
# How it was run: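 Measured: blue fluorescence (Ex 405/Em 460 nm) of compound-treated HEK293 cells, incubated overnight at 37C with 5% CO2 and scaled to triamterene equivalents.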
# [8] = qHTS assay to test for compound auto fluorescence at 590 nm (red) in HEK293 cells (AID 720679)
# How it was run: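 Using HEK293 cells at 2,000 per well, the screen added 23 nL of each compound after cell attachment and incubated overnight (37C, 5% CO2). The plate reader then captured red-label fluorescence, Ex/Em 540/590nm.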
# [9] = qHTS assay to test for compound auto fluorescence at 535 nm (green) in HEK293 cells (AID 720680)
# [10] = qHTS assay to test for compound auto fluorescence at 460 nm (blue) in HEK293 cell free culture (AID 720681)
# How it was run: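 Blue fluorescence (Ex 405/Em 460 nm, triamterene-equivalent) was read immediately after pin transfer of compound or DMSO into medium (DMEM, 10% FBS) without cells.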
# [11] = qHTS assay to test for compound auto fluorescence at 535 nm (green) in HEK293 cell free culture (AID 720682)
# How it was run: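 Intrinsic compound fluorescence is measured in culture medium containing 10% FBS, with excitation at 485 nm and detection at 535 nm, referenced to fluorescein.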
# [12] = qHTS assay to test for compound auto fluorescence at 590 nm (red) in HEK293 cell free culture (AID 720683)
# How it was run: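 Red-channel autofluorescence of compounds in culture medium (DMEM, 10% FBS), no cells, measured at 540/590 nm. Rose Bengal sodium is the reference fluorophore for equivalence.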
# [13] = qHTS assay to test for compound auto fluorescence at 590 nm (red) in HepG2 cell free culture (AID 720684)
# How it was run: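 Steps: dispense MEM/10% FBS medium, no cells; pin compound or DMSO vehicle; read red channel, Ex/Em 540/590 nm. Output given as Rose Bengal sodium equivalents.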
# [14] = qHTS assay to test for compound auto fluorescence at 460 nm (blue) in HepG2 cell free culture (AID 720685)
# How it was run: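 Compound (23 nL) or DMSO pinned into cell-free MEM with 10% FBS; blue fluorescence read at 405/460 nm excitation/emission, expressed as auto-fluorescence equivalency to triamterene.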
# [15] = qHTS assay to test for compound auto fluorescence at 535 nm (green) in HepG2 cell free culture (AID 720686)
# [16] = qHTS assay to test for compound auto fluorescence at 460 nm (blue) in HepG2 cells (AID 720687)
# How it was run: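 Blue-channel autofluorescence (Ex/Em 405/460 nm, triamterene-equivalent) was measured after 1 hr compound exposure at 37 C, 5% CO2. Cells were HepG2, plated overnight at 37 C in MEM plus 10% FBS.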
# [17] = molecular target: Glucocorticoid receptor (Homo sapiens) (UniProt P04150); experiment: qHTS assay to identify small molecule agonists of the glucocorticoid receptor (GR) signaling pathway (AID 720691; active = well fitted activation curve with a large enough effect in the signal ratio in the repeat runs, not every such curve was filed as active; the % refers to the signal ratio); settings: GR-bla HeLa, beta-lactamase reporter ratio, 18 h; activation: at 62.4 µM (top of the series)
# Chain of Glucocorticoid receptor (Homo sapiens) (P04150 whole entry, looked up): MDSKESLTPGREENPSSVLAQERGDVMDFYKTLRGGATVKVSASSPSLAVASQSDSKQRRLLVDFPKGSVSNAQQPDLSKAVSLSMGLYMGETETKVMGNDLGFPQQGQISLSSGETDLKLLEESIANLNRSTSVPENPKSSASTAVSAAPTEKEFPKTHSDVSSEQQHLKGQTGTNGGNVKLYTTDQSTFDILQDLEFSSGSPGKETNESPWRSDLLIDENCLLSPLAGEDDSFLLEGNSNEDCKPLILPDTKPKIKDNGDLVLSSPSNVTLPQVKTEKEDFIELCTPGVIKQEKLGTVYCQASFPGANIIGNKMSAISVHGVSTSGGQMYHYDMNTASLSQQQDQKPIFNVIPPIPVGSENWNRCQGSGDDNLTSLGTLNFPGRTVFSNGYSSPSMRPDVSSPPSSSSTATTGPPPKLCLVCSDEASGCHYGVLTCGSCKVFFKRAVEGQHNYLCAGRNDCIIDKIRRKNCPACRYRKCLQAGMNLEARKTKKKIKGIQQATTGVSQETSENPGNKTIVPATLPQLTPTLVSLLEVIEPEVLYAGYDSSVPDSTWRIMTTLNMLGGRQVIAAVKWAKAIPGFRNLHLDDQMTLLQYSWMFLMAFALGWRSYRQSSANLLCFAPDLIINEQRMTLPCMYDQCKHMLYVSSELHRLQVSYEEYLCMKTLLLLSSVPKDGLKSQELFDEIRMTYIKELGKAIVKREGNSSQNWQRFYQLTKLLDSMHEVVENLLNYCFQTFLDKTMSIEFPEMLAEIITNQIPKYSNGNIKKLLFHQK
# How it was run: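 qHTS in GR-bla HeLa cells: 4 h settling at 37 C/5% CO2, 18 h compound incubation at 37 C, 2 h LiveBLAzer B/G FRET substrate at room temperature, fluorescence intensity measured.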
# [18] = molecular target: Glucocorticoid receptor (Homo sapiens) (UniProt P04150); experiment: qHTS assay to identify small molecule antagonists of the glucocorticoid receptor (GR) signaling pathway (AID 720692; active = well fitted inhibition curve with a large enough effect in the signal ratio in the repeat runs, not every such curve was filed as active; the % refers to the signal ratio)
# How it was run: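 Inhibition of glucocorticoid signalling is measured in HeLa cells with a GRE-controlled beta-lactamase reporter; cells are co-treated with compound and 5 nM dexamethasone (final) for 18 h before FRET substrate readout.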
# [19] = qHTS assay for small molecule disruptors of the mitochondrial membrane potential - cell viability (AID 720634; calls by dose curve;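 note: human HepG2 liver cancer cells; nearly all actives have a fitted effect of over 20% in size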)
# How it was run: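 HepG2, 1 hr compound, 37 C. ATP luminescence via CellTiter-Glo, 30 min RT, same well as m-MPI.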
# [20] = qHTS assay for small molecule agonists of the p53 signaling pathway (AID 651631; calls by dose curve; note: nearly all actives have a fitted effect of over 15% in size)
# How it was run: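 Fluorescence intensity from cleaved LiveBLAzer B/G substrate (2 h, room temperature) served as the signal. Beforehand, HCT-116 reporter cells bearing p53 response elements were treated 16 h at 37 °C with DMSO-dissolved compounds.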
SMILES,outcome [1],Potency [2],Potency [3],Potency [4],outcome [5],outcome [6],outcome [7],outcome [8],outcome [9],outcome [10],outcome [11],outcome [12],outcome [13],outcome [14],outcome [15],outcome [16],Potency [17],Potency [18],Potency [19],Potency [20]
CC(=O)CC(=O)Nc1ccccc1,inactive,inactive,inactive,inactive,inactive,inactive,inactive,inactive,inactive,inactive,inactive,inactive,inactive,inactive,inactive,inactive,inactive,inactive,,
Cc1cccnc1,inactive,inactive,inactive,inactive,inactive,inactive,inactive,inactive,inactive,inactive,inactive,inactive,inactive,,inactive,,,,,
CCCCCOC(C)=O,inactive,inactive,,inactive,inactive,inactive,inactive,inactive,inactive,inactive,inactive,inactive,,inactive,inactive,inactive,inactive,inactive,inactive,
O=C(O)[C@H](O)[C@@H](O)[C@H](O)[C@H](O)CO,inactive,,inactive,inactive,inactive,inactive,inactive,inactive,inactive,inactive,inactive,inactive,,,inactive,inactive,,,inactive,
Cc1ccc2oc(=O)ccc2c1,inactive,inactive,,inactive,inactive,inactive,inactive,inactive,inactive,inactive,inactive,inactive,inactive,inactive,inactive,,inactive,inactive,,
COc1ccc(NC(C)=O)cc1N,inactive,inactive,inactive,inactive,inactive,inactive,inactive,inactive,inactive,inactive,inactive,inactive,inactive,,inactive,,inactive,inactive,inactive,
CCN(CC)c1ccc(C(=O)c2ccccc2C(=O)O)c(O)c1,inactive,inactive,,,inactive,inactive,inactive,inactive,inactive,inactive,inactive,inactive,,inactive,inactive,inactive,inactive,inactive,,
O=C(O)c1cc(C(=O)O)cc(S(=O)(=O)O)c1,inactive,inactive,,inactive,inactive,inactive,inactive,inactive,inactive,inactive,inactive,inactive,,,inactive,inactive,inactive,inactive,inactive,
CCCCCC1=CCCC1=O,inactive,inactive,,inactive,inactive,inactive,inactive,inactive,inactive,inactive,inactive,inactive,inactive,,inactive,,,inactive,,
CC1CCC(C(C)C)C(O)C1 (stereo not drawn),inactive,inactive,inactive,inactive,inactive,inactive,inactive,inactive,inactive,inactive,inactive,inactive,inactive,inactive,inactive,inactive,,,,
C=C(C)C(=O)Nc1ccc(Cl)c(Cl)c1,inactive,inactive,inactive,19.5 µM (active) and 30.5 µM (active),inactive,inactive,inactive,inactive,inactive,inactive,inactive,inactive,,inactive,inactive,,,,,
CCCCC(CC)COC(=O)CCCCC(=O)OCC(CC)CCCC (stereo not drawn),,inactive,,,inactive,inactive,inactive,inactive,inactive,inactive,inactive,inactive,inactive,inactive,inactive,inactive,inactive,inactive,inactive,inactive

# Source: PubChem BioAssay (Tox21)
